# Bioassay records from PubChem BioAssay.
# Menin-MLL FL inh = menin-MLL binding inhibition, fluorescein peptide; 290,000 tested, under 10 active; Fluorescence polarization, fluorescein-MLL peptide displacement from menin; FP activity change, % at 61.4 µM; active means well fitted curve in the direction sought with a large enough effect in the polarisation, not every such curve was filed as active; inconclusive means small, poorly fitted or top-dose-only effect, or effect the other way, or a change in a side signal; inactive means no such curve, though single readings can be large or run the other way; the % refers to the polarisation
# PINK1 expr mod = changes PINK1 expression. PINK1 immunofluorescence, high-content cytometry, 24 h. Potency, µM (series often up to 76.6 µM), usual class: activators. 410,000 compounds, 0.2% hits; active means well fitted activation curve with a large enough effect; inconclusive means small, poorly fitted or top-dose-only effect; cell line not stated here; further: nearly all actives have a fitted effect of over 65% in size
#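 Measures PINK1 amount and localization on or inside mitochondria by immunofluorescence. Stable cells get compounds at 5 concentrations for 24 hours before fixation and staining; CCCP controls included.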
# Menin-MLL TR inh = displaces Texas Red mutant MLL peptide from human menin; Menin + Texas Red MLL mutant peptide, fluorescence polarization; Potency, µM (highest dose often 61.6 µM), usual class: inhibitors; 270,000 compounds, 0.23% hits; active means well fitted inhibition curve with a large enough effect in the polarisation, with a control signal flat, not every such curve was filed as active; inconclusive means small, poorly fitted or top-dose-only effect, or effect the other way, or a change in a side signal; inactive means no such curve, though single readings can be large or run the other way; the % refers to the polarisation
# ClpP mod = qHTS Assay for Activators of ClpP. Potency, µM (highest dose often 57.5 µM). purified B. subtilis ClpP, FRET peptide cleavage, 20 min. 340,000 compounds, 1.9% hits. AID 651965, 2013. ATP-dependent Clp protease proteolytic subunit (Bacillus subtilis (strain 168)), P80244; active means well fitted falling curve with a large enough effect; inconclusive means small, poorly fitted or top-dose-only effect; inactive means no such curve, though single readings can be large or run the other way; further: the source files actives as falling curves though it sought activators and does not explain the sign; nearly all actives have a fitted effect of over 65% in size
#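 Buffer: 100 mM Tris/HCl pH8, 100 mM KCl, 0.05% low protease BSA, 2.5% glycerol, 0.01% Tween-20. ClpP 10 microg/mL final; 20 min RT; delta FRET normalized to ADEP and DMSO controls.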
# CXXC DNA block = inhibitors of human MLL CXXC domain-DNA interaction. Q03164. MLL-CXXC / FITC-HOXA9 DNA fluorescence polarization. Potency, µM (series often up to 115 µM), usual class: inhibitors. 290,000 compounds, 0.037% hits; active means well fitted inhibition curve with a large enough effect in the polarisation, with a control signal flat, not every such curve was filed as active; inconclusive means small, poorly fitted or top-dose-only effect, or effect the other way, or a change in a side signal; inactive means no such curve, though single readings can be large or run the other way; the % refers to the polarisation
#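 Steps: dispense CXXC domain solution (7 uM) → pin compounds or unlabeled HOX-A9 DNA control → 5 min ambient → add FLSN-HOX-A9 solution (50 nM) → spin → 30 min ambient → fluorescence polarization. Tris pH 7.5/NaCl/DTT/BSA buffer.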
# Epigenetic derep = regulators of epigenetic silencing causing reporter derepression in mouse cells; murine LDR cells, GFP reporter derepression, 30 h; Potency, µM (doses to about 53.9 µM), usual class: activators; 280,000 compounds, 0.2% hits; AID 1865; active means well fitted activation curve with a large enough effect; inconclusive means small, poorly fitted or top-dose-only effect; further: nearly all actives have a fitted effect of over 60% in size
#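 Reporter derepression read as number of fluorescent GFP-positive objects, 20-120 um in size, counted by laser-scanning cytometer. Mouse LDR line with an epigenetically silenced CMV-GFP locus; compound incubation 30 h, 37 C.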
# Hits are given with their value; . = inactive; ? = inconclusive; / = not tested or not shown. An excerpt weighted towards active compounds, which were near 1.9% of everything screened.
SMILES,Menin-MLL FL inh,PINK1 expr mod,Menin-MLL TR inh,ClpP mod,CXXC DNA block,Epigenetic derep
CCC1CN(CC(=O)NC(C)c2cn(C)nc2C)Cc2cc(OC)ccc2O1 (configuration not stated),/,.,/,/,/,/
CC(C)c1ccc(NC(=O)c2cn(C3CCCC3)c(=O)c3c2c2ccccc2n3C)cc1,/,.,/,.,/,.
CC1NC(=O)C(N)CNC(=O)C(C2CCN=C(N)N2)NC(=O)/C(=C/NC(N)=O)NC(=O)C(CNC(=O)CC(N)CCCN)NC1=O (configuration not stated),.,/,.,/,/,/
O=C(NCCCN1CCCC1=O)c1cc(S(=O)(=O)N2CCN(c3ccccc3)CC2)ccc1Cl,/,.,/,28µM,/,/
O=C1C2C3C=CC(C4CC34)C2C(=O)N1/N=C/c1ccc([N+](=O)[O-])s1 (configuration not stated),/,.,.,.,.,.
COc1ccc(CNC(=O)C2CCCN2c2nc(C)c3ccccc3n2)cc1 (configuration not stated),/,.,/,/,/,/
Cc1ccc(CCNc2nc3c(S(=O)(=O)c4ccccc4)nnn3c3ccsc23)cc1,/,.,/,.,/,.
CCOC(=O)c1c(-c2ccccc2)csc1NC(=O)c1nc(S(=O)(=O)CC)ncc1Cl,/,.,/,.,/,.
CC1(C)Cc2c(c(-c3ccco3)nc3sc4c(NCC5CCCO5)ncnc4c23)CO1 (configuration not stated),.,.,.,16µM,.,.
Cc1ccc(CNS(=O)(=O)c2c(C)nc3sc(C)cn3c2=O)cc1,/,.,/,28.2µM,/,.
O=C1CC(c2ccc(S(=O)(=O)N3CCCCC3)cc2)CN1 (configuration not stated),.,.,.,.,.,.
Cc1nc2cc(NC(=O)[C@@H]3C[C@@H](Sc4ccccn4)CN3Cc3ccc4c(c3)OCCO4)ccc2s1,/,.,/,/,/,/
CC(C)C(=O)NCC1CCC2(CCN(Cc3ccc(-c4ccccc4Cl)o3)CC2)O1 (configuration not stated),/,.,/,/,/,/
Cc1ncc2c(c1CNS(=O)(=O)N(C)C)CCN(C(=O)/C=C/c1ccccc1Cl)C2,/,.,/,/,/,/
O=C(C[N+]12CN3CN(CN(C3)C1)C2)c1ccc(O)c(O)c1,/,.,/,.,/,/
COc1ccc(Cl)cc1-c1cc2c(c(OC)c1)OCCN(Cc1cccn1-c1nccs1)C2,/,.,/,/,/,/
O=C(OCc1nnc(-c2ccccc2)o1)c1ccc(-n2cnnn2)cc1,/,.,/,/,/,/
COc1ccc(/C=C/C(=O)Nc2ccncc2)cc1OC,.,.,.,/,.,.
CCCCCn1c(=NC(=O)c2ccco2)c(C(=O)OCC)cc2c(=O)n3ccccc3nc21,.,.,.,16µM,.,.
COc1cc(C)ccc1OCCSc1nc2ccc(NC(=O)c3ccc4c(c3)OCO4)cc2s1,/,.,/,22µM,/,.
COc1ccc(-c2cc(-c3ccccc3)c(C#N)c(SCC(O)CS(=O)(=O)Cc3ccccc3)n2)cc1 (configuration not stated),/,.,/,.,/,.
Cc1cccc(N=C2NN=C(c3c(C)[nH]c4ccccc34)CS2)c1,.,?,?,18µM,.,.
O=C(O)C1CCCCC1C(=O)Nc1ccccc1Nc1ccccc1 (configuration not stated),.,.,.,25µM,.,.
O=C(O)CCc1ccc(-c2cccs2)n1CC1CCCO1 (configuration not stated),.,.,.,25µM,.,.
CSc1ccc2[nH]c(=O)cc(C)c2c1,.,.,.,35µM,.,.
SMILES,Menin-MLL FL inh,PINK1 expr mod,Menin-MLL TR inh,ClpP mod,CXXC DNA block,Epigenetic derep
O=c1oc2ccc3ccccc3c2c2c1SC(C(F)(F)F)C2 (configuration not stated),.,.,.,35.5µM,.,.
COc1ccccc1C1CN(Cc2cccc(C)n2)Cc2ccccc2O1 (configuration not stated),/,.,/,/,/,/
Cc1ncsc1C(=O)N1N=C2/C(=C/c3ccccc3)CCCC2C1c1ccccc1 (configuration not stated),.,.,.,35µM,.,.
COc1ccc(NC(=O)NN(C(=O)c2ccccc2)C(C)(C)C)cc1,.,.,.,25µM,.,.
CCOc1ccc(NC(=O)N2CCN(C(=O)c3nsc4ccccc34)CC2)cc1,/,.,/,.,/,.
O=C(Cn1c(=O)n(-c2ccccc2)c(=O)c2ccc(C(=O)NCc3ccc4c(c3)OCO4)cc21)Nc1ccc(Br)cc1,/,.,/,.,/,16µM
CC[C@H](C)C(N)C(=O)O (some centres not stated),.,/,.,/,/,/
CNC(=S)N1CCN(c2c(F)cc3c(=O)c(C(=O)O)cn(C4CC4)c3c2OC)CC1C (configuration not stated),.,.,.,28.2µM,.,.
CC(C)(C)c1cc(NCCCn2ccnc2)n2ncc(-c3ccc(Cl)cc3)c2n1,.,?,?,14.1µM,?,.
Cc1cc(CC(C)C)n(-c2nc3ccccc3c(=O)n2OCC(=O)N(C)C)n1,.,.,.,.,.,.
CCC(Sc1ncnc2c1c(-c1ccccc1)cn2-c1ccc(OC)cc1)C(=O)OC (configuration not stated),.,.,.,32µM,.,.
Cc1nc(N2CCOCC2)c2c(C(=O)Nc3cccc(C(F)(F)F)c3)c(C)oc2n1,/,.,/,.,/,.
CCC1CN(CCNC(=O)c2ccc(C#CC(C)(C)O)cc2)Cc2cc(OC)ccc2O1 (configuration not stated),/,.,/,/,/,/
Brc1ccc(C=C2C=c3ccccc3=C2)cc1,/,.,/,.,/,/
CCOC(=O)[C@H](Cc1ccc(O)cc1)NC(=O)c1ccccc1,?,/,.,/,/,/
COc1ccc(Cl)cc1C(=O)OCC(=O)Nc1cccnc1Cl,/,.,/,?,/,/
COC(=O)[C@@H]1C[C@@H](NC(=O)c2cnsn2)CN1Cc1ccc(Cl)cc1,/,.,/,/,/,/
CC1(C)CC(=O)c2cc(OCC(=O)NCc3cccnc3)ccc2O1,.,.,.,25.1µM,.,.
CC1(C)CC(=O)c2cc(OCC(=O)N3CCOCC3)ccc2O1,.,.,/,28.2µM,.,.
C[C@H]1CN([C@@H](C)CO)S(=O)(=O)c2ccc(/C=C/c3ccccc3)cc2O[C@H]1CN(C)C(=O)NC1CCCCC1,/,.,/,35µM,/,/
OC1(c2cccnc2)CCN(Cc2ccc3c(c2)CN(Cc2ccsc2)CCO3)CC1,/,.,/,/,/,/
CCn1c(C)cc(/C=C2\NC(=O)N(CC(=O)Nc3ccc(F)cc3)C2=O)c1C,.,.,.,/,.,25µM
C[C@@H](NC(=O)[C@@H]1Cc2ccccc2CN1)C(=O)NCC1CCCO1 (some centres not stated),/,.,/,.,.,/
C=C(C)C(=O)Oc1ccc(N2C(=O)CCC2=O)cc1,.,.,/,.,.,22µM
CCCN1C(=O)c2ccccc2NC1c1cc(OC)c(OC)c(OC)c1 (configuration not stated),.,.,.,18µM,.,.
CCc1ccccc1NS(=O)(=O)c1ccc2[nH]cc(C(=O)N(CC)Cc3ccccc3)c(=O)c2c1,/,.,/,.,/,.
